AmpC detergent = qHTS Inhibitors of AmpC Beta-Lactamase (assay with detergent) | AID 485294, 2010 | Potency, µM (titrated, usually from 114 µM), for inactives: at the top dose activity change, negative = inhibition, actives largely listed as inhibitors | hit rate 0.041% among 370,000 | P00811 | AmpC hydrolysis of nitrocefin, absorbance 480 nm, 0.01% Triton;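 further: potency means the concentration at half of the fitted maximal effect; 0% = no-compound wells and -100% = no-enzyme wells; nearly all actives have a fitted effect of over 25% in size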
Target sequence (P00811 whole entry, looked up): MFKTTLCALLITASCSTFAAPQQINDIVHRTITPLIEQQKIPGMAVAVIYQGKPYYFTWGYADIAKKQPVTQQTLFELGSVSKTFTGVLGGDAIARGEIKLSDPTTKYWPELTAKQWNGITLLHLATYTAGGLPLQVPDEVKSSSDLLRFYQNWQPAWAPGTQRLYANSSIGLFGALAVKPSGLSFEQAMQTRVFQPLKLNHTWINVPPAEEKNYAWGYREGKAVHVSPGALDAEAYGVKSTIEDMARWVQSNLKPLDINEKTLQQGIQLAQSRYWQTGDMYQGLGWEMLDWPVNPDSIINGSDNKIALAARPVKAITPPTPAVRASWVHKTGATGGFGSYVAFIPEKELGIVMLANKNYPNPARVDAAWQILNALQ
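AmpC (5.3 nM in the dispensed reagent) in 20 mM phosphate pH 7.0 with 0.01% (detergent screen) or 0.0001% Triton X-100 was preincubated with compounds for 15 min at room temperature. Nitrocefin was then added from an 800 uM solution, and hydrolysis was followed at 480 nm.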
AMA1-RON2 inh = qHTS for Inhibitors of AMA1-RON; Towards Development of Antimalarial Drug Lead: Primary Screen; Plasmodium falciparum AMA1 (3D7) - RON2 peptide interaction; AlphaScreen AMA1-biotinylated RON2 peptide binding; Potency, µM (doses to about 58.2 µM), for the others: at the highest dose activity change, negative = inhibition, most hits filed as inhibitors; hit rate 0.2% among 360,000;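 further: potency means the concentration at half of the fitted maximal effect; 0% = vehicle wells and -100% = peptide control; nearly all actives have a fitted effect of over 45% in size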
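AMA1 (3D7) with his tag at 25 nM final met compounds first, then biotinylated RON2 peptide at 25 nM; detection used donor plus acceptor beads, 10 µg/mL apiece, read by AlphaScreen after 30 min at room temperature.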
Cycloheximide cs = Cycloheximide Counterscreen for Small Molecule Inhibitors of Shiga Toxin; cell reporter, cycloheximide protein synthesis inhibition counterscreen; max response, %; hit rate 12% among 300,000; AID 2314, 2010; in the data active means max response mostly above about 13%, no sharp cut-off; inactive means mostly below about 14%; further: read at 38.3 µM for the half of the compounds with a filed dose; 0% is about no effect
Shiga inhibitor = A qHTS for Small Molecule Inhibitors of Shiga Toxin. Vero cells, Shiga toxin protein synthesis inhibition reporter. AID 2315, 2010. hit rate 9.2% among 290,000. inhibition, % at 38.7 µM; in the data active means inhibition mostly above about 28%, no sharp cut-off; inactive means mostly below about 43%; further: 0% is about no effect
AmpC inh no detg = qHTS Inhibitors of AmpC Beta-Lactamase (assay without detergent). P00811. AmpC nitrocefin hydrolysis, absorbance 480 nm, 0.0001% Triton. hit rate 0.52% among 330,000. AID 485341, 2010. Potency, µM (highest dose often 57.1 µM), for the others: at the highest dose activity change, negative = inhibition, hits mostly inhibitors;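 further: potency means the concentration at half of the fitted maximal effect; plate controls were no compound for no effect and no enzyme for full effect; nearly all actives have a fitted effect of over 20% in size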
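20 mM phosphate pH 7.0 + 0.01% (detergent screen) or 0.0001% Triton X-100; 5.3 nM AmpC reagent; cpd preinc 15 min RT; nitrocefin (800 uM stock) to start; A480 q20 s × 4 min; Activity was normalised to no-enzyme and no-compound control wells.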
SARS PLpro yeast = qHTS of Yeast-based Assay for SARS-CoV PLP; Potency, µM (doses to about 32.9 µM), for inactives: top-dose activity, positive = growth rescue, usual class: activators; AID 485353, 2010; hit rate 0.19% among 330,000; S. cerevisiae expressing SARS-CoV PLpro, growth rescue; calls by dose curve; further: potency means the concentration at half of the fitted maximal effect; 0% is about no effect; nearly all actives have a fitted effect of over 55% in size
Numbers without * were called inactive; ? = inconclusive; / = not tested or not shown; [ ] = another dose, or the depositor's remark. This is one part of a sample in which hits are shown more often than they occur. Unless noted, the call rests on the fitted dose curve; in most records, active means well fitted curve in the direction sought with a large enough effect; inconclusive means small, poorly fitted or top-dose-only effect, or another doubt; inactive means no such curve, though single readings can be large; an effect the other way counts as inactive or inconclusive.

SMILES | AmpC detergent | AMA1-RON2 inh | Cycloheximide cs | Shiga inhibitor | AmpC inh no detg | SARS PLpro yeast
COc1cccc(NC(=O)Cc2ccc(NC(=O)N3CCCCc4ccccc43)cc2)c1 | 6% | / | / | / | / | /
CCN(CC)CCCNC(=O)CCC(=O)Nc1ccc2nc(N3CCCCC3)cc(C)c2c1 | 6% | -5% | -4 | 16 | 0% | 1%
CCOc1ccc(-c2oc3ccccc3c(=O)c2O)cc1OCC | 0% | / | / | / | / | /
CCN(CC)CCCn1c(=S)[nH]c2cc(Cl)ccc2c1=O | ? | -1% | 0 | -10 | 28µM* | 0%
CCOC(=O)CN1C(=O)C(C)(C)Oc2ccc(C(=O)Nc3ccccc3)cc21 | -10% | -9% | 13* | 36 | -22% | 3%
CCCCC(=O)Nc1ncc([N+](=O)[O-])s1 | ? | -8% | 17* | 54* | -13%[2.29 µM] | -1%
COc1ccc(N2CCN(c3oc(COc4ccccc4)nc3C#N)CC2)cc1 | 0% | ? | 11 | 34 | 27% | 0%
Clc1cccc(OCc2nnc(-c3ccccc3Br)o2)c1 | 5% | 116% | 38* | 86* | 0% | -16%
Cc1ccc(-c2cc(C(=O)Nc3cc(C)on3)c3ccccc3n2)c(C)c1 | -12% | 0% | 13 | 13 | -28% | -25%
Cc1nc(NCc2ccccn2)c2ccccc2n1 | 2% | 48% | 8 | -1 | -10% | 2%
CCOC(=O)Cc1csc(NC(=O)c2cc(C)on2)n1 | / | -2% | / | / | / | /
CC(=O)c1ccc(N2CCN(C(=O)c3ccc(NC(=O)C4CCCO4)cc3)CC2)cc1 (centres undefined) | -4% | -4% | 14* | 24 | 5% | -2%
Cc1ccc(-n2nnc(-c3cc4ccccc4nc3Cl)n2)cc1 | -9% | -7% | 6 | 26 | -19% | 0%
Cc1cc(C)n(-c2cc(C(C)(C)C)nc3c(-c4ccccc4)cnn23)n1 | -9% | -13% | 54* | 90* | 73% | -1%
Cn1c(/C=C/c2ccc(Br)cc2)nc2ccccc2c1=O | -1% | -5% | 30* | 20 | -13% | -2%
NCCc1nnc(SCc2ccc(Cl)cc2)o1 | 6% | / | / | / | / | /
COCCCNS(=O)(=O)c1ccc(C)cc1 | -2% | -3% | -3 | -10 | 6% | 0%
CCOc1ccc(NC(=O)NC(C)CC)cc1 (centres undefined) | -3% | 11% | 40* | 42* | 3% | 13%
CC(C)c1ccc(/C=C/C(=O)NC(=S)NN2CCOCC2)cc1 | -2% | 102% | 17* | 15 | 69% | 18%
Nc1n[nH]c(C2CCCCC2)n1 | 5% | -6% | -2 | -6 | -15% | 0%
Cn1/c(=N/N=C/c2ccc(Cl)c([N+](=O)[O-])c2)sc2ccccc21 | ? | -7% | 9 | -5 | -21% | -13%
Cc1ccc(Cn2nnc3c(=O)[nH]c(C4CCN(S(=O)(=O)Cc5ccccc5)CC4)nc32)cc1 | 1% | 3% | 31* | 78* | 21% | 4%
O=C(ONC1=NCCCCC1)c1c(F)cccc1F | -5% | -6% | 18* | -3 | -10% | -26%
CC(C)Cc1csc(NC(=O)c2ccc(Cl)cc2)c1C(=O)O | -5% | 0% | -2 | -6 | -17% | -66%
CCCCCCC(=O)Nc1ccc(Br)cn1 | 2% | -5% | 30* | 50* | -21% | -1%
SMILES | AmpC detergent | AMA1-RON2 inh | Cycloheximide cs | Shiga inhibitor | AmpC inh no detg | SARS PLpro yeast
Cc1ccc(C(=O)CCC(=O)Nc2ccccc2C)c(C)c1 | 5% | 0% | 29* | 12 | -7% | -4%
COc1ccccc1C1SCCN1S(=O)(=O)c1ccccc1 (centres undefined) | / | -10% | / | / | / | /
COc1ccccc1C(=O)Nc1cccc(NC(=O)c2ccccc2OC)n1 | -9% | ? | -2 | / | -24% | -1%
CCS(=O)(=O)N1CCN(c2nc(-c3ccccc3)cs2)CC1 | -5% | -4% | 18* | 30 | 2% | -5%
CCN(CC)c1ccc(C=Nc2ccc(C)cc2)c(O)c1 | -7% | 23% | 1 | 6 | -17% | -6%
O=C(N/N=C/c1c[nH]c2ccccc12)c1ccccc1 | 2% | 13% | 47* | 128* | -23% | -10%
COc1ccccc1N(CC(=O)NC1CCCCC1)S(=O)(=O)c1cccs1 | -2% | -4% | -3 | 4 | 23% | 3%
O=C(NC(c1ccccc1)c1ccsc1)C1CCN(Cc2ccc(Oc3ccccc3)cc2)CC1 (centres undefined) | / | -29% | / | / | / | /
O=C(CNc1ccccc1-c1ccccc1)NCc1ccccc1 | -5% | 0% | -1 | -3 | -12% | 3%
O=C(NC1CCCCCCC1)c1c(O)c2ccccc2[nH]c1=O | -2% | 2% | 16* | 47* | -18% | -2%
Cc1cc(C)n2nc(SCC(=O)Nc3ccccc3F)nc2n1 | 0% | 4%[11.6 µM] | / | / | -14% | -1%
COc1ccc(/C=C/C(=O)c2c(OC)cc(O)cc2OC)cc1 | / | / | 36* | 65* | / | /
CC1(C)C=C(c2ccc(C(=O)O)s2)CC(C)(C)N1 | -22% | 4% | -4 | 6 | -6% | 8%
S=C(Nc1ccc2nccnc2c1)N1CCCC1 | -2% | 3% | 28* | 53 | -13% | 1%
Cc1ccc(OCC(=O)NC2CCCC2)c(C)c1 | ? | 17% | 36* | 42 | -1% | -1%
Cc1cc(C)c2nc(NC(=O)c3ccc(S(=O)(=O)N4CCCC4)cc3)sc2c1 | -5% | / | / | / | / | /
COc1ccc(CNC(=O)CSc2nc3ccc(C)cc3[nH]2)cc1 | -2% | 12% | 26* | 30 | -27% | 0%
C=C1SC(=Nc2c(C)cccc2Cl)N(C(=O)c2sc3ccccc3c2Cl)C12CCCCC2 | -3% | 0% | -1 | -6 | -42% | 2%

Screening results deposited in PubChem by National Center for Advancing Translational Sciences (NCATS).
